# Results reported in PubChem BioAssay AID1347416 (National Center for Advancing Translational Sciences (NCATS), 2020).
# In all, about 4,100 compounds went through this assay and about 1,600 (39%) were called active. Another 25% or so got no clear call; they are omitted. Calls come from the whole dose curve; as a rule, active = well fitted inhibition curve with a large enough effect; inconclusive = small, poorly fitted or top-dose-only effect; inactive = no such curve, though single readings can be large or run the other way. This is one part of the list.
# Test: qHTS Validation assay for Inhibitors of Plasmodium falciparum Dd2 growth in vitro; note: nearly all actives have a fitted effect of over 70% in size
# Settings: P. falciparum Dd2 in RBCs, SYBR Green growth, 72 h; series mostly up to 28.7 µM; activity change, negative = inhibition: at the top concentration
# Excerpt: Malaria, a parasitic disease spread to humans through the bite of a Plasmodium infected Anopheles mosquito, continues to be a global health burden affecting millions of people, with an estimated 228 million cases and 405,000 deaths in 2018. Concerns about safety and limitations of current antimalarial treatments strongly emphasize the need to develop new therapeutic options. The scarce number of chemotypes and validated drug targets with efficacy against the liver stage, have hindered development of new antimalarials. To address this, a chemoprophylactic drug discovery effort was conducted through a combined phenotypic high-throughput asexual blood stage and liver stage screen, providing a robust foundation to identify liver-stage active lead chemotypes. Compounds were initially screened against Plasmodium falciparum Dd2 strain parasites using a in vitro SYBRGreen-1 based 72 hr proliferation assay to identify novel chemotypes to advance to liver stage assays. NIH/NCATS Early Translation Branch Assay Submitter (PI): Anton Simeonov Ph.D.
# […] Assay Protocol: PROTOCOL TABLE (as described by Inglese et al., 2007) SEQUENCE No. (e.g., 1, 2, 3, etc.); PARAMETER (e.g., Cells, Incubation, Reagent, etc.); VALUE; DESCRIPTION SEQUENCE, Parameter, Description 1; Reagent; 3 uL complete malaria growth medium, 1536 TC treated Black clear bottom plate 2; Controls; 23 nL positive control artesunate (300 nM final) to column 1; Neutral control DMSO to columns 2-4 3; Compound; 23 nL of compounds in dose response concentration (29 uM to 0.5 nM final) 4; Reagent; 5 uL malaria infected red blood cells (2.5% hematocrit final, 0.3% parasitemia 5; Time; 72 hours at 37C (5% O2, 5% CO2, 90% N2; 95% Rh) 6; Reagent; 2 uL lysis buffer/SYBRGreen-1, 25 sec shake immediately following dispense 7; Time; ~16 hours at 37C (5% O2, 5% CO2, 90% N2; 95% Rh) 8; Detector; EnVision (PerkinElmer) bottom read at 485/14nm excitation and 535/25 nm emission NOTES (numbers refer to sequence above): 1; Complete Malaria Growth Media: 1X RPMI-1640 w/L-glutamine, 5.5g/L Albumax II, 367 uM Hypoxanthine, 25 mM HEPES, 0.25% Sodium Bicarbonate, 35 uM Gentamicin sulfate 2; Controls were added using the Kalypsis Pintool (Wako USA) equipped with 1536 pinhead 3; Compounds were added in a 7-point, titration with a high final concentration of 29 uM by Pintool from seven inter-plate titrations of library plates and two DMSO control plates at the beginning and end (see Yasgar et al., 2008). 4; Red blood cells infected with Plasmodium falciparum Dd2 parasites were used. 6; Lysis buffer: 20 mM Tris-HCl, 10 mM EDTA, 0.16% Saponin, 1.6% Triton-X, 10X SYBR Green. REFERENCE: Inglese J, Shamu CE, Guy RK. 2007. Reporting data from high-throughput screening of small-molecule libraries. Nat Chem Biol. doi:10.1038/nchembio0807-438 Yasgar A, Shinn P, Jadhav A, Auld D, Michael S, Zheng W, Austin CP, Inglese J, Simeonov A. 2008. Compound Management for Quantitative High-Throughput Screening. J Lab Autom 13:79-89. doi:10.1016/j.jala.2007.12.004
# % is set by controls: 0 for no effect and ±100 for the full control effect; potency is the fitted concentration of half-maximal effect.
Compound,"activity change, negative = inhibition",Potency
COc1ccc(NC2=C(c3ccc(C(F)(F)F)cc3)C(=O)c3ccccc32)cc1,–,2.11 µM (active)
Cc1ccc(-c2nc(CN3CCCC3=O)no2)cc1,6.01% (inactive),–
COc1cc(O)c(C(CCN2CCCCC2)c2ccc3c(c2)OCO3)c(OC)c1 (stereo not given),–,1.33 µM (active)
C[C@H]1CN=C(N(C)C)N1CCC1CCCCC1,-7.45% (inactive),–
CCN(CC)CCNC(=O)c1ccc(NC(=O)c2cc(-c3ccncc3)nc3ccccc23)cc1,-24.5% (inactive),–
CN1C[C@@H](NC(=O)CC(C)(C)C)C[C@H]1c1nc(-c2ccc(OC(F)(F)F)cc2)no1,0% [at 43.1 µM] (inactive),–
O=S(=O)(c1ccc2ccccc2c1)N1CCN(C(=S)Nc2ccc(F)c(Cl)c2)CC1,–,1.06 µM (active)
COCCN1C(=O)c2ccccc2C(C(=O)Nc2nc3ccccc3[nH]2)C12CCCCC2 (stereo not given),–,4.73 µM (active)
CCn1c(SCC(=O)NNC(=O)Cc2ccccc2)nnc1-c1ccncc1,11.2% (inactive),–
CCCc1noc(-c2ccn3c(CNC(=O)c4ccc5ccccc5n4)nnc3c2)n1,-9.45% (inactive),–
CCCS(=O)(=O)N1CC(=O)N(c2cccc(F)c2)C(C)(C(=O)NC2CCCCCC2)C1 (stereo not given),23.3% (inactive),–
COc1ccc(O)c(C(=O)c2cnc3c(c2)c(-c2ccc(F)cc2)c(C#N)c(=O)n3C)c1,–,5.96 µM (active)
O=C(NC[C@H]1OC[C@@H](NCc2ccccc2F)[C@@H]1O)Nc1ccccc1,-11.3% [at 43.1 µM] (inactive),–
COc1cc2c(cc1OC)CN(c1ccc3ccccc3n1)CC2,-25.5% (inactive),–
COc1ccccc1NC(=O)c1nn(C)c2c1CS(=O)(=O)c1ccccc1-2,12.4% (inactive),–
COc1cccc(C(=O)N2CCc3nc(C4CC4)nc(-c4ccc(Cl)cc4)c3C2)c1,-28.7% (inactive),–
CC1CC(C)CN(C(=O)CCNC(=O)c2ccccc2Cl)C1 (stereo not given),18.5% (inactive),–
Cn1cnc(S(=O)(=O)N2CCCC(Cc3noc(-c4cccnc4)n3)C2)c1 (stereo not given),19.2% (inactive),–
CN(C)c1ncnc2sc3c(c12)CCN(Cc1ccc2cc[nH]c2c1)C3,-7.09% (inactive),–
CCSc1nnc(SCC(=O)c2c(N)n(C)c(=O)n(C)c2=O)s1,-13.4% (inactive),–
COc1ccc(NC(=O)c2nnn3c2CN(Cc2cccc(Cl)c2)C(=O)CC3)c(C)c1,–,2.17 µM (active)
CCC1=Nc2cc(C(=O)NCc3ccco3)ccc2Sc2ccc(C)cc21,–,8.41 µM (active)
Fc1ccccc1Cn1nnc2c(-n3ccnc3)ncnc21,4.31% (inactive),–

Compound,"activity change, negative = inhibition",Potency
Cc1ccc(CN2CCc3nc(C(=O)Nc4cccnc4)oc3CC2)o1,-11.7% [at 43.1 µM] (inactive),–
CCOC(=O)N1CCc2c(sc3c2c(=O)n(Cc2ccccc2)c(=O)n3Cc2ccccc2Cl)C1,–,4.73 µM (active)
COc1ccc(CCc2nc3nccc(-c4ccc5c(c4)OCCCO5)n3n2)cc1OC,-25.8% (inactive),–
CCOC(=O)c1cnc2ccc(OC)cc2c1Nc1ccc(N2CCN(C)CC2)cc1,–,1.68 µM (active)
Cc1cc(C)cc(NC(=O)NCc2c(-n3cccc3)sc3c2CCCC3)c1,36.2% (inactive),–
COc1cc(Nc2ncncc2-c2nc(-c3ccccc3)no2)cc(OC)c1OC,-9.59% (inactive),–
COc1cc(Cc2cc(N)nc(N)n2)cc(OC)c1OC,46.1% (inactive),–
CC(C)c1ccc(N2CC(C(=O)NCc3cncn3C3CC3)CC2=O)cc1 (stereo not given),8.34% (inactive),–
CCOC(=O)CCCOc1cccn2c(=O)c(-c3cc(C)n(-c4ccc(Cl)cc4)n3)c(C)nc12,–,10.6 µM (active)
CC(=O)c1c(C)nc(C)nc1NC(=O)C(C)C,16.1% (inactive),–
COc1ccc(CCN2CCC(Nc3nc4ccccc4n3Cc3ccc(F)cc3)CC2)cc1,–,2.37 µM (active)
O=C(CCn1c(=O)c2cccn2c2cccnc21)NCc1ccc(F)cc1,3.25% (inactive),–
COc1cc(O)c(C(CCN2CCN(c3ccccc3)CC2)c2ccc(N(C)C)cc2)c(OC)c1 (stereo not given),–,0.596 µM (active)
COc1cc2nc(NCc3ccc(C)cc3)n3nc(-c4ccccc4)nc3c2cc1OC,–,0.266 µM (active)
Cc1ccc(NC2=C(c3ccc(C(F)(F)F)cc3)C(=O)c3ccccc32)cc1F,–,1.88 µM (active)
CN(C)c1cc[n+](Cc2ccccc2)cc1,–,10.6 µM (active)
Fc1cccc(CN2CCC(N3CC(OCC4CC4)C34CCCCC4)CC2)c1 (stereo not given),–,4.22 µM (active)
COc1cc(C2CC(=O)N(Cc3ccc(F)cc3)c3ccccc3S2)cc(OC)c1OC (stereo not given),–,2.11 µM (active)
Oc1ccccc1C1=NN(c2ccccc2)C(c2ccccc2)C1 (stereo not given),–,7.5 µM (active)
COC(=O)c1c(NC(=O)/C(C#N)=C/c2ccc(OC)cc2)sc2c1CCC2,23.8% (inactive),–
COc1ccc(/C=C/C(=O)Nc2ccc3nc4c(c(Nc5ccccc5OC)c3c2)CCCC4)cc1,–,3.35 µM (active)
COc1ccccc1N1CCN(C(=O)CNS(=O)(=O)c2ccc(Br)s2)CC1,40.1% (inactive),–
COc1ccc(C(C(=O)Nc2ccc(C(C)C)cc2)N(Cc2ccco2)C(=O)CC2NC(=O)NC2=O)cc1 (stereo not given),–,6.68 µM (active)

Compound,"activity change, negative = inhibition",Potency
CCOc1ccccc1C1c2[nH]c3ccccc3c2C[C@H]2C(=O)N(C3CCN(Cc4ccccc4)CC3)CC(=O)N12 (stereo not given in full),–,2.37 µM (active)
CN(CCn1cc(-c2nccn2C)nn1)S(C)(=O)=O,39.1% (inactive),–
COc1ccc(C2C=C(c3ccc(Cl)cc3)Nc3nc(-c4ccc(Cl)cc4)nn32)cc1 (stereo not given),–,0.237 µM (active)
COc1cc(O)c(C(CCN2CCOCC2)c2ccc3c(c2)OCO3)c(OC)c1 (stereo not given),–,4.22 µM (active)
Cc1ccc(C)c(N2CCN(CCCNC(=O)c3cnn(-c4cccc(Cl)c4)c3C3CCN(C(=O)OC(C)(C)C)CC3)CC2)c1,–,8.41 µM (active)
CSc1nnc(-c2cc3ccccc3cc2O)n1C,–,7.5 µM (active)
CCO[C@H]1CN(C(=O)CCc2nc3c(C)c(C)ccc3[nH]2)C[C@@H]1O,14.7% (inactive),–
CC1(C)C(=O)N(CC2CCOCC2)[C@H]2CN(CCCc3ccccc3)C[C@@H]2[S+]1(=O)[O-],0% [at 43.1 µM] (inactive),–
COc1ccc(NC(=O)c2ccc(-c3nnc4ccc(NC(=O)C5CC5)cn34)cc2)cc1,–,2.66 µM (active)
COc1cccc(CNC(=O)Cn2c(SCC(=O)Nc3ccc(F)cc3)nc3ccccc32)c1,-22.5% (inactive),–
CCOC(=O)C1=C(C)NC(=S)N(C(C)=O)C1c1ccc(Cl)cc1 (stereo not given),-15% (inactive),–
COc1cc(C(=O)Nc2ccccc2OCc2cc(=O)n3cc(C)sc3n2)cc(OC)c1OC,29.8% (inactive),–
Cc1cccc(NC(=O)Cn2c(C)c(C#N)c3ccccc32)c1C,–,5.96 µM (active)
Cc1nc(C)c(C(=O)NCC2CCCCC(=O)N2)s1 (stereo not given),10% (inactive),–
COCCCNC(=O)CCN(CCC(C)C)C(=O)c1cc(C)oc1C,-4.72% (inactive),–
CC(=O)C1=C(c2ccc(Cl)cc2)N(C(C)=O)n2c(nnc2C2CCCCC2)S1,–,4.73 µM (active)
Cc1nc(-c2ccccc2)n(CC(=O)Nc2ccc(Cl)cc2)c(=O)c1CCO,–,16.8 µM (active)
NC(=O)c1cccc(-c2ncc3c(n2)OCCN(Cc2ccc(F)cc2F)C3=O)c1,-26% [at 43.1 µM] (inactive),–
O=C(NCc1cc(F)ccc1F)C1CCN(c2cn[nH]c(=O)c2)C1 (stereo not given),14% (inactive),–
O=C(NCCc1c[nH]c2ccccc12)c1c(OCC2CC2)cc(=O)n2c1CCOCC2,-39.2% (inactive),–
CCOc1ccc2nc(C)cc(Nc3ccc4c(c3)OCCO4)c2c1,–,6.68 µM (active)
N#C/C(=C\c1ccc(Cl)cc1)c1nc(-c2cc3ccccc3oc2=O)cs1,31.2% (inactive),–
CCN1C(=O)C2(CCN(S(=O)(=O)c3ccc(Cl)cc3C)CC2)c2ccccc21,–,5.31 µM (active)

Compound,"activity change, negative = inhibition",Potency
CC(C)(Oc1nn(CCOc2ccccc2)c2ccccc12)C(=O)NCc1cnccn1,-20.1% [at 43.1 µM] (inactive),–
CCOC(=O)N1CCN(C(=O)c2ccccc2-c2ccccc2)CC1,10.2% (inactive),–
CCc1noc(-c2cn(C3CCCN(C(=O)c4ccc5c(c4)OCO5)C3)nn2)n1 (stereo not given),-13.6% (inactive),–
Cc1oc2ccc(O)c(CN(C)Cc3ccccc3)c2c1C(=O)Nc1cccc(C(F)(F)F)c1,–,2.11 µM (active)
Cc1cccc(C)c1-n1ncc(C(=O)NCCCN2CCC(C)CC2)c1C1CCN(C(=O)OC(C)(C)C)CC1,–,15 µM (active)
COc1ccc(C(=O)N2CCC3(CC2)CC(O)CCO3)c(OC)c1 (stereo not given),-13.5% (inactive),–
COc1ccccc1CNC[C@@H]1C=C(C)[C@H](Cc2nc3c(C)cccc3[nH]2)C[C@H]1C(C)C,–,9.68 µM (active)
Cc1ccc(-c2nnc3ccc(-c4ccoc4)nn23)nc1,-15.1% [at 57.5 µM] (inactive),–
COc1ccccc1N1CCN(C[C@@H]2C=C(C)[C@H](Cc3nnc(-c4cncn4C)o3)C[C@H]2C(C)C)CC1,–,10.6 µM (active)
CS(=O)(=O)c1ccc(C(=O)Nc2ccc(-c3nc4ccccc4[nH]3)cc2)cc1,–,7.5 µM (active)
CCOc1ccccc1C(=O)Nc1nc2c(s1)CC(C)CC2 (stereo not given),-20.4% (inactive),–
O=C(O)CCC(=O)Nc1ccc(-n2ccc(C(F)(F)F)n2)cc1,57% (inactive),–
Cn1cc(C(=O)NCC2CN([S+](=O)([O-])c3ccccc3Cl)CC23CN(c2ccccc2)C3)cn1 (stereo not given),-15.3% (inactive),–
CCn1cnnc1CC1CCN(C(=O)C2CC2)CC1,15.8% (inactive),–
CCn1cnc2c(Nc3cc(F)cc(F)c3)nc(C#N)nc21,–,2.37 µM (active)
CCOc1cccc(C2Nc3ccccc3-c3cc(C)nn32)c1O (stereo not given),-12% (inactive),–
CCOc1ccc(NS(=O)(=O)c2csc(C(N)=O)c2)cc1,–,7.5 µM (active)
Cc1nc2cc(F)ccc2n1C1CCN(C(=O)c2c(F)cccc2F)CC1,–,5.96 µM (active)
CCc1ccc(-c2nn(CC(=O)NC3CCCCC3)c3c2cnc2ccc(OC)cc23)cc1,–,9.44 µM (active)
O=[N+]([O-])c1ccc(N2CCN(C(=S)NC3CCCCC3)CC2)cc1,–,1.88 µM (active)
Cn1cc(C(=O)N2CCN(c3ccccc3)CC2)c(=O)c2cc(S(=O)(=O)N3CCCC3)ccc21,16.1% (inactive),–
